Screening results (PubChem)
In the library only some 3.4% were active in any assay of this set; here they are far more common.
PP1 inh: PP1-alpha phosphatase inhibitors, primary screen, counter-screen for PP5 inhibitor project, biochemical, fluorescence, OMFP substrate, single point. Serine/threonine-protein phosphatase PP1-alpha catalytic subunit (Homo sapiens), P62136. purified PP1alpha. inhibition, % at 6.7 µM. actives 0.9% (n = 320,000);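 active means inhibition above the mean inhibition of all tested compounds plus 3 SD, computed separately for each screening campaign, cut at about 15% in these data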
PAFAH1B2 FP inh: PAFAH1B2 enzyme inhibitors, primary screen, biochemical, fluorescence polarization, human. Platelet-activating factor acetylhydrolase IB subunit alpha2 (Homo sapiens), P68402. recombinant PAFAH1B2, FP-rhodamine activity probe. inhibition, % at 3.39 µM. actives 1.2% (n = 340,000);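 active means inhibition above the mean of all tested compounds plus 3 SD, cut at about 24% in these data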;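 further: 0% = enzyme with DMSO and 100% = wells lacking PAFAH1B2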
PAFAH1B3 FP inh: PAFAH1B3 enzyme inhibitors, primary screen, biochemical, fluorescence polarization, human. Platelet-activating factor acetylhydrolase IB subunit alpha1 (Homo sapiens), Q15102. recombinant PAFAH1B3, FP-rhodamine probe. inhibition, % at 3.39 µM. actives 0.28% (n = 340,000). AID 492972, 2010;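 active means inhibition above the screen-wide average of all tested compounds plus 3 SD, cut at about 25% in these data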;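 further: 0% = enzyme with DMSO only and 100% = wells lacking PAFAH1B3 protein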
PAFAH2 inh: PAFAH2 enzyme inhibitors, primary screen, biochemical, fluorescence polarization, human | recombinant PAFAH2, FP-rhodamine activity probe | inhibition, % at 3.39 µM | actives 0.99% (n = 340,000) | AID 492956, 2010;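 active means inhibition above the mean over all tested compounds plus 3 SD, cut at about 30% in these data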;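 further: inhibitors block probe labeling of enzyme so polarization drops; 0% = enzyme with DMSO and 100% = wells lacking PAFAH2 protein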
PP5 primary: PP5 phosphatase inhibitors, primary screen, biochemical, fluorescence; Serine/threonine-protein phosphatase 5 (Homo sapiens), P53041; purified PP5c, OMFP substrate fluorescence; inhibition, % at 6.7 µM; actives 0.18% (n = 320,000); AID 1987, 2009;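 active means inhibition above the campaign's mean inhibition across all tested compounds plus 3 SD, cut at about 9.5% in these data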;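 further: 0% = DMSO only and 100% = 100 µM cantharidin control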
pPAFAH FP inh: pPAFAH enzyme inhibitors, primary screen, biochemical, fluorescence polarization, human; recombinant pPAFAH, FP-rhodamine probe fluorescence polarization; inhibition, % at 3.39 µM; actives 1.5% (n = 330,000); Platelet-activating factor acetylhydrolase (Homo sapiens), Q13093;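 active means inhibition above the mean inhibition across the screen plus 3 SD, cut at about 25% in these data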;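 further: inhibitors block binding of the rhodamine activity-based probe so polarization drops; 0% = enzyme with DMSO and 100% = wells lacking pPAFAH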
Target sequence (Q13093 whole entry, looked up): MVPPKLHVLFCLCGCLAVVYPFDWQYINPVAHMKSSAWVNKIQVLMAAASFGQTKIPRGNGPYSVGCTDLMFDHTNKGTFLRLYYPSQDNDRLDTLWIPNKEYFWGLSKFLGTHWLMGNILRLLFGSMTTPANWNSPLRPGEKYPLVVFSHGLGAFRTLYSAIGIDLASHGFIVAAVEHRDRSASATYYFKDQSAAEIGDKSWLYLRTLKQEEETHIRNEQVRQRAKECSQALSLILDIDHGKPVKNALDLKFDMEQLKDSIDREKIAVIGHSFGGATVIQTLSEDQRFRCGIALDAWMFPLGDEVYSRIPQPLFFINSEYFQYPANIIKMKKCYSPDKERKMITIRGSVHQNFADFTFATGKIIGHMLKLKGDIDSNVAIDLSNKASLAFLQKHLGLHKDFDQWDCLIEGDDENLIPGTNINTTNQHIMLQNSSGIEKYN
PAFAH2 confirm: PAFAH2 enzyme inhibitors, confirmation, biochemical, fluorescence polarization, human. shares compounds with PAFAH2 inh. recombinant PAFAH2, FP-rhodamine activity probe. inhibition, % at 3.39 µM. actives 65% (n = 2,300). AID 493030, 2011;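 active means mean inhibition over three repeats above a set limit taken from the earlier primary screen, cut at about 30% in these data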;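 further: inhibitor blocks binding of rhodamine activity probe so polarization falls; 0% = enzyme with DMSO and 100% = wells lacking PAFAH2 protein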
An asterisk follows results filed as active; · = no result given.

SMILES | PP1 inh | PAFAH1B2 FP inh | PAFAH1B3 FP inh | PAFAH2 inh | PP5 primary | pPAFAH FP inh | PAFAH2 confirm
O=C1CCCC(O)=C1N=Nc1ccc(Cl)c(Cl)c1 | -1 | 4 | -2 | 33* | 1 | 6 | 9
CN(C)c1ccc(/C=C(\C#N)c2ccccc2)cc1 | · | 7 | 13 | 8 | · | · | ·
CC1CCC(NC(=O)CN2CCCN(Cc3ccc(F)cc3Cl)C2=O)CC1 (stereo not drawn) | -1 | 9 | -4 | 6 | 1 | 2 | ·
COc1cccc(/C=N/NC(=O)c2c(-c3ccccc3)noc2C)c1O | 2 | 1 | 3 | 9 | 1 | 3 | ·
CCOc1cc(C(=O)N2CCC(CC3CC(c4ccccc4)=NO3)(C(=O)NCc3ccc(OC)cc3)CC2)cc(OCC)c1OCC (stereo not drawn) | 9 | 9 | -2 | 30* | 1 | 8 | -6
O=C(NC12CC3CC(CC(C3)C1)C2)N1CC2Cc3cccc(=O)n3C(C2)C1 (stereo not drawn) | -2 | -3 | 3 | -1 | 2 | -2 | ·
CCC(=O)Nc1ccc(C(=O)n2ccc(C)n2)cc1 | -2 | 5 | 9 | 59* | 1 | -9 | 61*
O=C(N/N=C/c1ccc(O)c(O)c1)N/N=C/c1ccc(O)c(O)c1 | · | 7 | 17 | 31* | · | · | 15
O=C(COC(=O)c1ccc(OC(F)F)cc1)NCc1cccs1 | · | 4 | 7 | 56* | · | 17 | 29
CC1CCCC(NC(=O)COC(=O)c2ccc(S(=O)(=O)N3CCOCC3)cc2)C1C (stereo not drawn) | 0 | 1 | 4 | -4 | 3 | 4 | ·
O=C(COC(=O)/C=C/c1ccco1)Nc1ncc(Cl)cc1Cl | -1 | 2 | 6 | 47* | -1 | 11 | 27
CCOc1ccc(NC(=O)COc2ccc(N3CC(C(N)=O)CC3=O)cc2)cc1 (stereo not drawn) | · | 2 | -4 | -1 | · | · | ·
O=C(CNC(=O)c1ccccc1F)N/N=C\C=C\c1ccccc1 | -4 | -1 | 3 | -24 | 0 | -2 | ·
O=C(CCc1[nH]c2ccccc2c1Sc1ccccc1)NCCO | -2 | 3 | -1 | 37* | 0 | 2 | 27
COc1ccccc1C(=O)NCC(=O)N1CCN(S(=O)(=O)c2ccc3c(c2)OCCO3)CC1 | -5 | 4 | 5 | 4 | -2 | 1 | ·
NC(=O)c1ccc(NC(=O)COC(=O)c2ccc3c(c2)OCCO3)cc1 | -3 | 5 | 11 | 18 | 1 | 0 | ·
COc1ccc(S(=O)(=O)Nc2cccc3c2O[C@H](CN(C)Cc2ccc(-c4ccccc4)cc2)[C@@H](C)CN([C@H](C)CO)C3=O)cc1 | · | 8 | -1 | 7 | · | 19 | ·
COc1ccc(CCNC(=O)COC(=O)/C=C/c2cc(OC)ccc2OC)cc1 | · | 9 | 2 | 32* | · | 3 | 16
Cc1ccc(Cl)cc1NC(=O)CSc1sc2c(O)cc(=O)[nH]c2c1C#N | 8 | 7 | 18 | 9 | -1 | 20 | ·
Cc1cc(C(F)(F)F)n(-c2ccc(N)cc2)n1 | -2 | 5 | 9 | -3 | 2 | -4 | ·
COc1ccc(C(=O)OCc2nnc(-c3ccccc3)o2)cc1S(=O)(=O)N1CCOCC1 | 4 | 0 | 0 | 79* | 1 | -4 | 71*
CCCNC(=O)COC(=O)/C=C/c1ccco1 | 1 | 7 | 2 | 36* | 2 | 0 | 28
O=C(COC(=O)/C=C/c1ccc2c(c1)OCO2)Nc1ccccc1 | -5 | 9 | 8 | 79* | -2 | 3 | 81*
CC(C)(C)c1ccc(NC(=O)COC(=O)C2=COCCO2)cc1 | 0 | 1 | 8 | 22 | 0 | 9 | ·
CN(C)c1ccc(NC(=O)COC(=O)c2ccc3c(c2)OCO3)cc1 | · | -2 | -1 | 32* | · | 11 | 27
O=c1c2c([nH]c3ccccc13)C(=C1CCCC1)CC2 | -2 | 9 | 12 | 33* | 2 | 16 | 7
O=[N+]([O-])c1ccc(N/N=C/c2ccc(OCc3cccc4ccccc34)cc2)nc1 | 3 | 0 | 1 | -3 | 3 | 6 | ·
